The values below come from PubChem BioAssay AID1240 (Sanford-Burnham Center for Chemical Genomics, 2008).

Among all 50,000 compounds or so, about 800 (1.6%) showed an effect of 50% or more. The sample holds strong results, similar compounds and a random draw of the others, so the mix is not that of the screen.

The target of this experiment is Bcl-2-like protein 10 (Homo sapiens) (UniProt Q9HD36). The experiment can be described thus: TR3 peptide-Bcl-B binding displacers, biochemical primary FP assay, phenotype converters (AID 1240).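 Also: 0% = Bcl-B with tracer peptide and DMSO and 100% = tracer peptide lacking Bcl-B.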 The following applies: GST-Bcl-B / FITC-TR3 peptide fluorescence polarization; stronger effect = higher value; compound at 3.75 mg/L.
Chain of Bcl-2-like protein 10 (Homo sapiens) (Q9HD36 whole entry, looked up): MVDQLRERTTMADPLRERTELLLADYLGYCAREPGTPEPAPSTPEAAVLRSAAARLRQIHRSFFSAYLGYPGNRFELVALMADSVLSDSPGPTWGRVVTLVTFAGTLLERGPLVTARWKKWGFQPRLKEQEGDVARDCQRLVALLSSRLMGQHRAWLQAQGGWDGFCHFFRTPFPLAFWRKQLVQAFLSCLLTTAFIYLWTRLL
`COc1cccc(/C=N/NC(=O)c2cccc(N3CCCC3=O)c2)c1`: the displacement is -3.5%.
The figure for `COc1cc(OC)cc(C(=O)Nc2ccc3oc(-c4ccc(I)cc4)nc3c2)c1` is -5.8%; for `CCOc1ccc(C(=O)Nc2cccc3nsnc23)cc1Br` it is 78.2%.
The figure for `N#C/C(=C\c1cccs1)c1nc2ccccc2s1` is -12.5%; for `COC(=O)C1=C(C)N(c2ccccc2F)C(=O)/C1=C\c1ccc(F)cc1` it is 2.3%.
The figure for `COc1ccc(/C=C2\SC(=S)N(CCCC(=O)Nc3ncc(Cc4cccc([N+](=O)[O-])c4)s3)C2=O)cc1OC` is 59%; for `O=C(CSc1nnc(-c2ccccc2)c(-c2ccccc2)n1)Nc1nccs1` it is 4.6%; for `O=C(CCN1C(=O)/C(=C\c2cccs2)SC1=S)Nc1ccc(Cl)cc1` it is 77.4%.
For `COc1ccc(C2=C/C(=C/c3ccc(OC)c(OC)c3)C(=O)O2)cc1`, the displacement is 154%.
`COc1ccc(Cl)cc1NC(=O)C1=C(C)NC(=O)NC1c1cccc2ccccc12` (stereo unspecified): the displacement worked out at 15.4%.
The figure for `O=C1C=Cc2ccccc2/C1=N/Oc1ccc2noc3c2c1C(=O)c1ccccc1-3` is 25.9%; for `CCOC(=O)c1c(NC(=O)c2ccc(Cl)cc2Cl)sc(C(=O)Nc2ccccc2C)c1C` it is 1.3%; for `CCOC(=O)c1nc(NC(=O)/C=C/c2ccco2)sc1C` it is 73.7%.
To `COc1ccc(C(=O)N2CCN(c3cccc(C)c3C)CC2)cc1OC` belongs 2.4%.
Regarding `NS(=O)(=O)c1ccc(N/C=C/C(=O)c2ccco2)cc1`, the displacement is 74.8%.
As for `O=C1/C(=C\Nc2ccc3c(c2)OCO3)CCc2ccccc21`, the displacement amounted to 48.1%.
The figure for `CN1/C(=C\C=N\Nc2ccc([N+](=O)[O-])cc2)C(C)(C)c2ccccc21` is -4.6%; for `Cc1cc(N2C(=O)NC(=O)/C(=C\c3ccc(N4CCOCC4)o3)C2=O)ccc1Br` it is -33.9%.
For the compound `O=C(/C=C/c1ccccc1)Nc1ccc(O)c(-c2nc3ccccc3o2)c1`, the displacement is -3.2%.
To `O=C(c1ccc(N2CCN(C(=O)c3ccc(F)cc3)CC2)cc1)c1cccc(F)c1` belongs -6.4%; to `O=C1CCCc2oc3ccc(NS(=O)(=O)c4ccccc4)cc3c21`, 2.5%; to `O=c1/c(=C/c2cccc(Br)c2)sc2nc3ccccc3n12`, 14.5%.
`COc1ccc(S(=O)(=O)Nn2cnnc2)cc1`: the displacement stood at -1%.
As for `COc1ccc(NC(=O)CSc2nc3ccc(N4C(=O)c5ccccc5C4=O)cc3s2)cc1`, the displacement stood at 1.7%.
Take `CC1(C)CC(=O)C2=C(C1)c1c(ccc3ccccc13)NC2c1cccs1` (stereo unspecified): the displacement is 7.2%.
The figure for `Cc1ccc(OCCNc2cc(Cl)ccc2[N+](=O)[O-])cc1C` is 0.6%.
The figure for `O=C(Oc1ccc(Br)cc1C(=S)N1CCOCC1)c1ccc([N+](=O)[O-])cc1` is 7.3%; for `O=C1C(Cl)=C(Nc2ccccc2)C(=O)N1c1ccc(Br)cc1` it is 6.4%; for `O=C(/C=C/c1cccc([N+](=O)[O-])c1)Nc1ccc(-c2nc3ncccc3o2)cc1` it is 45.3%.
Take `COC(=O)c1cccc(N2C(=O)C=CC2=O)c1`: the displacement is 1%.
The figure for `Cc1onc(-c2c(F)cccc2Cl)c1C(=O)NCc1ccc(Cl)cc1` is -6.9%.
